Screens (PubChem BioAssay)
Compounds with a hit are over-represented: about 21% of the library has one in this group of screens.
Pf growth 48h – P. falciparum growth inhibition at 48 hours (one generation) | P. falciparum luciferase growth in erythrocytes, 48 h | Potency, µM (top dose mostly 28.7 µM), hits mostly inhibitors | 310,000 compounds, 5.9% hits | AID 504832; active means well fitted inhibition curve with a large enough effect; inconclusive means small, poorly fitted or top-dose-only effect, or another doubt; inactive means no such curve, though single readings can be large or run the other way
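Growth was read as firefly luciferase luminescence after a 48 h, 37 C, 5% CO2 exposure of compounds to reporter-bearing P. falciparum cultures (0.1% parasitemia, 2% hematocrit final) in Albumax-supplemented RPMI 1640.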
Pf growth 96h – P. falciparum growth inhibition at 96 hours | AID 504834 | 320,000 compounds, 6.9% hits | P. falciparum luciferase reporter growth, 96 h | Potency, µM (highest dose often 28.7 µM), hits mostly inhibitors; active means well fitted inhibition curve with a large enough effect; inconclusive means small, poorly fitted or top-dose-only effect, or another doubt; inactive means no such curve, though single readings can be large or run the other way
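Two-generation exposure (96 h) targets delayed-death phenotype. Reporter parasites carrying integrated firefly luciferase, in red cells at 2% hematocrit and 0.05% parasitemia final, kept at 37 C, 5% CO2; luminescence loss indicates inhibition.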
Cycloheximide cs – affects cycloheximide protein synthesis inhibition readout, counter-screen; cell reporter, cycloheximide protein synthesis inhibition counterscreen; max response, %; 300,000 compounds, 12% hits; AID 2314; in the data active means max response mostly above about 13%, no sharp cut-off; inactive means mostly below about 14%; further: read at 38.3 µM for the half of the compounds with a filed dose
SARS PLpro yeast – blocks SARS-CoV papain-like protease in a yeast assay. S. cerevisiae expressing SARS-CoV PLpro, growth rescue. Potency, µM (titrated, usually from 32.9 µM), usual class: activators. 330,000 compounds, 0.19% hits. AID 485353; further: nearly all actives have a fitted effect of over 55% in size
Shiga inhibitor – blocks Shiga toxin action in Vero cells; Vero cells, Shiga toxin protein synthesis inhibition reporter; inhibition, % at 38.7 µM; 290,000 compounds, 9.2% hits; in the data active means inhibition mostly above about 28%, no sharp cut-off; inactive means mostly below about 43%
NS1 inh – blocks influenza NS1 protein function; Potency, µM (series often up to 46.1 µM); 270,000 compounds, 0.4% hits; further: actives are rising curves; nearly all actives have a fitted effect of over 50% in size
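Read-out: OD600 growth recovery of NS1-expressing budding yeast. Cells grown overnight at 30C in -URA glucose medium, washed, resuspended and diluted 1:100 in 2% galactose assay medium, pH 6.0. Same strain lacking NS1 served as positive control.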
NS1 inh valid – influenza NS1 function inhibition validation | activity change, negative = inhibition, % at 32.9 µM | influenza NS1 function cell assay, 15-point titration | shares compounds with NS1 inh | 1,400 tested, under 10 active | AID 492980
Hits are given with their value; n = inactive; u = inconclusive; x = no result shown; + = active, no number; [ ] = another dose, or the depositor's remark. Unless noted, the call rests on the fitted dose curve.

SMILES	Pf growth 48h	Pf growth 96h	Cycloheximide cs	SARS PLpro yeast	Shiga inhibitor	NS1 inh	NS1 inh valid
COc1ccccc1-n1cc(-c2ccc(Br)cc2)[nH]c1=S	u	n	17	n	n	4.5µM	n
C=CCN1C(=O)CS/C1=C(\C#N)S(=O)(=O)c1ccc(C)cc1	u	n	n	n	n	1.6µM	n
Cc1ccc(C(=O)NCC(=O)OC(C)C(=O)NCCC2=CCCCC2)cc1C (stereo not drawn)	n	n	n	n	n	n	x
CCCCNC(=O)c1onc(CCl)c1C(=O)OC	n	u	n	n	n	1.1µM	n
CC(C)n1c(=O)n(CC(=O)NCC2CCCO2)c(=O)c2c3c(sc21)COC(C)(C)C3 (stereo not drawn)	n	u	n	n	n	n	x
COc1ccccc1NC(=O)NCC1(N(C)C)CCCCC1	n	n	n	n	n	u	n
COc1ccc(OC)c(/C=N\NC(=O)CSc2nnc(CCCc3ccc(OC)c(C)c3)o2)c1	u	u	n	x	n	n	x
CN(CC(=O)Nc1ccccc1Br)C(=O)CNC(=O)c1cccs1	u	n	x	n	x	x	x
COc1cc(/C=N/NC(=S)N/N=C/c2cc(OC)c(OC)c(OC)c2)cc(OC)c1OC	n	n	38	n	87	11µM	n
COc1cccc(NC(=O)CN2C(=O)NC(c3ccccc3)(c3ccccc3)C2=O)c1	n	n	n	n	n	n	x
COc1ccc(C(=O)NC(=S)NNC(=O)c2ccc(NC(C)=O)cc2)cc1Br	n	n	n	n	n	n	x
O=S(=O)(c1ccc(NC(=S)NCCC(c2ccccc2)c2ccccc2)cc1)N1CCOCC1	u	8.3µM	n	n	n	14µM	n
O=C(Nn1c(SCc2cccc([N+](=O)[O-])c2)nc2ccccc2c1=O)c1ccccc1	n	n	81	n	123	14µM	n
CCOc1ccc(NC(=S)N2CCN(CCN3C(=O)c4cccc5cccc(c45)C3=O)CC2)cc1	u	n	n	n	n	x	x
Cc1ccc(NC2CCCN(C(=O)CCN3CCOCC3)C2)cc1C (stereo not drawn)	n	u	n	n	n	u	n
CC(C)NS(=O)(=O)c1ccc(OCC(=O)Nc2cccc(F)c2)cc1	n	n	n	n	n	u	n
Cc1ccccc1NC(=O)N1CCc2ccccc2C1	n	n	n	n	n	n	x
Cc1nc2c(-c3ccc(F)cc3)c(C)nn2c(C)c1CCC(=O)N1CCC(Cc2ccccc2)CC1	x	u	n	n	n	7.1µM	n
Cc1nc(SCC(=O)NCc2ccco2)c2c3c(sc2n1)CCCC3	x	u	24	n	43	4.5µM	u
COC(=O)c1ccc(CSc2nnc(NCc3ccccc3)s2)o1	u	u	n	n	n	14µM	u
COc1ccc(/C(N)=N/OC(=O)c2cccs2)cc1OC	n	n	n	n	n	n	x
O=C(COC(=O)c1cccc2ccccc12)Nc1ncc(C(F)(F)F)cc1Cl	x	n	n	n	n	4.5µM	n
CCOC(=O)c1cnc2c(C)c(C)ccc2c1Nc1ccc(S(=O)(=O)Nc2ncccn2)cc1	n	n	n	n	n	n	x
O=C(Nc1ccc(N2CCN(C(=O)c3ccco3)CC2)cc1)c1cccnc1Cl	n	n	n	n	n	n	x
Cc1ccccc1Nc1nc(N)nc(CSCC(=O)Nc2cccc(Br)c2)n1	n	n	n	n	n	u	n
SMILES	Pf growth 48h	Pf growth 96h	Cycloheximide cs	SARS PLpro yeast	Shiga inhibitor	NS1 inh	NS1 inh valid
Cc1c(NC(=O)OCCNC(=O)COc2ccc(Cl)cc2Cl)sc(=S)n1C	n	u	n	n	n	u	n
CCCc1ccc2oc(C(=O)N(Cc3nccn3C)C(C)C)c(C)c2c1	u	n	21	n	35	u	u
CC(=O)SC(C)CC(=O)NCc1ccccc1 (stereo not drawn)	x	n	n	n	n	n	x
CCc1nc2ccccc2c(=O)n1NC(=O)c1c(O)c2ccccc2[nH]c1=O	u	n	n	n	n	1.6µM	n
Cc1c(C(=O)O)oc2ccc(S(=O)(=O)NCCC3=CCCCC3)cc12	u	u	n	n	n	10µM	n
Oc1ccc2ccccc2c1-c1sc(Nc2ccccc2)n[n+]1-c1ccc(F)cc1	u	u	n	n	n	u	n
COc1cc(CN2CCNC(=O)C2CC(=O)NCc2csc(C(C)C)n2)cc(OC)c1 (stereo not drawn)	n	n	n	n	n	n	x
Cc1cc(C)c(S(C)(=O)=O)c(Oc2ccccc2C)n1	u	n	n	n	n	1µM	n
CCOC(=O)C1=C(C)N=C2SC(C(=O)OC)=CC(=O)N2C1c1cccc(OC)c1 (stereo not drawn)	7.4µM	n	n	n	n	14µM	n
CC1CCc2cc(F)ccc2N1C(=O)CSc1nnc2c(n1)[nH]c1ccc(F)cc12 (stereo not drawn)	1µM	u	n	n	n	u	n
Cc1cc(NC(=O)/C=C/c2cccc(Cl)c2)n(-c2nc3ccccc3[nH]2)n1	u	u	66	n	+	1.8µM	n
Cc1noc(C)c1COc1cccc(C(=O)OC(C)C(=O)Nc2c(C)n(C)n(-c3ccccc3)c2=O)c1 (stereo not drawn)	n	n	n	n	n	x	x
Cc1ccc(NS(=O)(=O)c2ccccc2)c(C)c1	x	x	n	x	n	x	x
CCOc1ccc(N2C(=O)CSC23CCCCC3)cc1	n	u	n	n	n	n	x
OCCC1CN(Cc2nc3c(s2)CCCC3)CCN1Cc1ccccc1 (stereo not drawn)	u	n	n	n	n	n	x
COC(=O)c1ccc(CSCC(=O)Nc2ccccc2)cc1	n	u	n	n	n	n	x
O=C(Nc1ccccc1Cl)Oc1ccc2ccccc2c1	n	n	n	n	n	u	n
O=C(O)CNC(=O)c1ccc(NC(=O)/C(=C/c2ccccc2)NC(=O)c2ccccc2)cc1	n[0.00184 µM]	n	n	n	n	n	x
Cc1ccc(C(=O)N/C(=C/c2ccco2)C(=O)N2CCCCCC2)cc1	n	u	n	n	n	u	n
O=C(NC(=S)Nc1ccc(N2CCCC2)cc1)c1ccccc1[N+](=O)[O-]	n	n	n	n	40	u	n
O=C(NCc1ccco1)C1CCCN(S(=O)(=O)c2ccc(-n3cnnn3)cc2)C1 (stereo not drawn)	n	u	n	n	n	4µM	n
O=C(CC1NCCNC1=O)Nc1ccc2c(c1)OCO2 (stereo not drawn)	x	n	n	n	n	1.1µM	n
COC(=O)[C@@]1(Cc2ccc(F)cc2)[C@H]2c3cc(C(=O)N4CCCC4)n(Cc4ccc(C(F)(F)F)nc4)c3C[C@H]2CN1C(=O)c1ccccc1	u	2.1µM	n	n	n	11µM	n
COC(=O)c1ccccc1NC(=O)CN(c1ccc(OC)cc1)S(C)(=O)=O	n	u	n	n	n	n	x
